Test system: VDR:RXRa (NR concentration 270 nM, RXRa partner concentration 90 nM)
Assay: PBM binding z-score (relative to random genomic background probes); higher = stronger binding; sequences stand for … in GC…GCGATTGACAGCGTAGAATGAAGG
Experimental: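 Protein-binding microarray (Agilent 4x180K custom design, double-stranded 60-nt probes: 5' GC cap, 34-nt variable region, 24-nt constant primer region; full probe sequence given). Purified or IVT nuclear receptor:RXRα heterodimers (3:1 NR:RXRα, mostly 270:90 nM) or homodimers were incubated for 1 h in PBS with 2% milk and no ligand, then detected with Alexa488 antibodies. Fluorescence from o1-orientation probes (~5 replicates averaged) was converted to z-scores against 500 random hg19 background probes. Variable regions are seed direct-repeat (DR0–DR5) sites, all their single-nucleotide variants and half-site ablations.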

Sequence | PBM binding z-score
CGAACTAGGTCACCGGAAGGTCAAAGTCCGCATG | 5.8
TATACAGGGTCAAAGGCCATAGTACGAATGTCGA | 5.08
CTCGAAAGGTCGCGCTCAGGTGAGTATACCAAAC | 3.55
CCTTACGGGTGAAGGTTATAGCACGGGTGGTACG | 0.0707
GCTGCTAGGTCAGGTTGGTCAGCCAACGGGTACG | 0.447
GGAACGAGGGCGAAGTTGATAGCATCTGTCGACG | -0.285
CCTACTGGGCCAAAGGTCATTGCTTCCAATGCTC | 4.47
GCTGCTAGGTCAGGTTGGTCAGTTAACGGGTACG | 1.02
ATATGTAAGTTACATCCGGGTCATTCAGGCTATG | 3.56
TGTCAAAGTTCAAAGGTAACGTATGTATCCACAC | 5.14
TTACCAAGGTGAAGGGCGTTGATCCCTCTGTAGA | 0.253
CCGACTGGGGCATAAGGTTACCATAAGCCAGCCC | -0.0909
GAAACGAGGGCAAAGTTGATAGCATCTGTCGACG | 1.69
CGTCATAGTTCAACTAAGGTAACGTAAAGCACGC | 2.59
CCGTGTAGGTTATGGGGCATTCAGGCAACGGTGA | 0.11
GCTCGGAGGACAAGGTCAGCGCTTTGTCCGTAGA | 1.88
CATACAGGGTCAGCTAGGCCATAGTAGGGACGGC | 4.92
CAAACTAGGTCACCGGAAGGTCAGAGTCCGCATG | 4.86
ACAGACAGGCGATGAAGGTAACTCAGGCTATCAT | -0.262
AATACAGGGTCATCGTAGGCCAGATTACGCACAG | 5.22

Sequence | PBM binding z-score
TGTCAAAGTTCAAAGGTAACTTAAGTATCCACAC | 5.09
GCTGCTAGGTCAACTGATGGTTAGCTAAAGCTCG | 1.39
CGTCCAAGGTCAGCACGTCAGTGAAAGCGACGTG | 2.46
CAGCCTAGGTCAGAGCCAGTATAGGAGGAACGTT | 0.207
GGAACGAGGGCAAAGTTGATGGCATCTGTCGACG | 1.51
ACAGGCAGGTGAGTGAAGGTAACTCAGCTGGACG | -0.417
CCTGCTAGGTCATGGTCGGCTAATCTACAGTATG | 1.57
CGAACTAGGTCATTGACAGTACAGTGAATAGTAA | 2.57
ACTCGGAGGACGAAGGTCAGAGCTACGCCAGTGA | 1.15
TAGCCGAGGTCATTGGGCCAGTATAGTACGCATC | 5.59
CAAACTAGGTCACCGGAAGCTCAAAGTCCGCATG | 2.23
TGAATGAGGTTAGAAGATCAGGGAACGTTGCAAA | 0.0983
AGAACGAGGGCAATGAGTTGATCGCACGGGTGGC | 5.13
CGAACTAGGTCAGAACAGGACTGTGAAGGATGAT | 0.0454
ACTAGTTGGTCAGCTGAGGTCACACGCAATTCGG | 4.46
GCTGCTAGGTCATCTGATGGTCAGCTAAAGCTCG | 1.98
TCTGCTAGGTCAACGATGGTCAGCTATTCTGCTA | 1.71
AGAATGAGGTTAAGATCAGAGAAACAGAATACAT | 1.11
CTCGAATGGTCGTGCTCAGGTGAGTATACCAAAC | -0.155
CGTCCAAGGTCAACGTCAGTGAAAGAGACTCGAA | 4.05
